# LYPLA2 inh = counter-screen for PME1 inhibitors: inhibitors of human LYPLA2. AID 2177. inhibition, % at 5.9 µM. hit rate 0.38% among 320,000. recombinant LYPLA2, FP-Rh probe fluorescence polarization;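 active = inhibition above the screen-wide mean plus 3 SD, limit set per campaign, cut at about 26% in these data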;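 also: 0% = LYPLA2 with DMSO and 100% = wells lacking LYPLA2 enzyme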
# Target sequence (O95372 whole entry, looked up): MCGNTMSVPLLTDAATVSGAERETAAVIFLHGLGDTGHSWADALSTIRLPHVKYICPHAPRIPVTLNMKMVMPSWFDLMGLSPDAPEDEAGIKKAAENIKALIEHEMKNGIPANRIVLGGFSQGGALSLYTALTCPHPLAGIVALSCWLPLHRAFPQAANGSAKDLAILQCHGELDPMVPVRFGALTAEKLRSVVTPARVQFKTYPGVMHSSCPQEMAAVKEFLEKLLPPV
# LYPLA1 inh = LYPLA1 (human) inhibition in PME1 counter-screen. recombinant LYPLA1, FP-Rh probe fluorescence polarization. AID 2174. O75608. inhibition, % at 5.9 µM. hit rate 0.16% among 320,000;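 active = inhibition above the mean of all tested compounds plus 3 SD, set per campaign, cut at about 14% in these data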;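 also: inhibitors block serine hydrolase probe labeling of LYPLA1 so polarization falls; 0% = enzyme with DMSO and 100% = wells lacking LYPLA1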
# Target sequence (O75608 whole entry, looked up): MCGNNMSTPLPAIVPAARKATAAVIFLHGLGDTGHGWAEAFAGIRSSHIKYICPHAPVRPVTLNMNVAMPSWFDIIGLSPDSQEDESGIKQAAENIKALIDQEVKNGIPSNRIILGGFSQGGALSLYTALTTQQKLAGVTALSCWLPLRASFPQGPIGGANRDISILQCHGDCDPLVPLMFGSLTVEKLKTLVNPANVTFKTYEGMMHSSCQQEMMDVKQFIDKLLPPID
# PAD4 FP inh = blocks human protein arginine deiminase 4 | recombinant PAD4, RCA probe fluorescence polarization | hit rate 0.41% among 330,000 | AID 485272 | Q9UM07 | inhibition, % at 6.36 µM;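 active = percent inhibition above a cutoff equal to the mean of all tested compounds plus 3 SD, cut at about 15% in these data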;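 also: 0% = PAD4 with RCA probe and DMSO and 100% = probe without PAD4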
# Fam108B inh = counter-screen for RBBP9 inhibitors: inhibitors of mouse Fam108B. recombinant Fam108B, FP-Rh probe fluorescence polarization. AID 1947. inhibition, % at 9.51 µM. hit rate 0.33% among 300,000;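 active = inhibition above the screen mean inhibition plus 3 SD, computed separately per campaign, cut at about 18% in these data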;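 also: inhibitors lower polarization as less probe binds the enzyme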
# GSTO1 counter = counter-screen for RBBP9 inhibitors: inhibitors of human GSTO1; AID 1974; hit rate 1.1% among 300,000; P78417; recombinant GSTO1, activity-based probe fluorescence polarization; inhibition, % at 5.96 µM;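 active = inhibition above the campaign mean inhibition plus 3 SD, cut at about 35% in these data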;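 also: 0% = GSTO1-1 with DMSO and 100% = wells lacking GSTO1-1 enzyme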
# PME-1 primary = PME-1 (human) inhibition; Q9Y570; inhibition, % at 5.9 µM; recombinant PME-1, FP-Rh probe fluorescence polarization; hit rate 0.53% among 320,000; AID 2130;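 active = inhibition above the campaign mean of all compounds plus 3 SD, cut at about 26% in these data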;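 also: competitive labeling of PME-1 active site by serine hydrolase directed probe; 0% = PME-1 with DMSO and 100% = wells lacking PME-1 enzyme; inhibitors block probe labeling so polarization falls and inhibition rises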
# GSTO1 confirm = GSTO1 (human) inhibition, confirmation | recombinant GSTO1, probe fluorescence polarization | shares compounds with GSTO1 counter | hit rate 54% among 2,400 | inhibition, % at 5.96 µM;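 active = inhibition above the primary screen's cutoff, its mean inhibition plus 3 SD, cut at about 35% in these data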;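 also: loss of polarization as inhibitors block binding of rhodamine sulfonate ester activity probe; 0% = GSTO1 with DMSO and 100% = wells lacking GSTO1 enzyme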
# GSTO1 ABPP inh = blocks recombinant human glutathione S-transferase omega 1; shares compounds with GSTO1 counter; recombinant GSTO1, gel ABPP SE-Rh probe fluorescence; inhibition, % at 1 µM; hit rate 30% among 130;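 active = inhibition of the enzyme GSTO1 above about 75%, limit read from the data; inactive = inhibition below that limit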
# * marks the source's active call; other numbers are inactive results; nt = no result given. Shown are actives, neighbours in structure and some others; about 1.8% of the full set was active somewhere.
SMILES,LYPLA2 inh,LYPLA1 inh,PAD4 FP inh,Fam108B inh,GSTO1 counter,PME-1 primary,GSTO1 confirm,others
C/C(=N\Nc1cccc2cccnc12)c1ccc[nH]1,-2,2,-2,8,47*,6,3,
CN(CC(=O)Nc1ccccc1C(F)(F)F)C(=O)C1=COCCO1,-5,-3,3,-2,13,0,nt,
CO/N=C/c1ccc(N2CCOCC2)c([N+](=O)[O-])c1,0,2,0,0,9,-6,nt,
O=S(=O)(c1ccc(OCC2CO2)cc1)c1ccc(OCC2CO2)cc1 (stereo not drawn),3,1,2,-3,92*,2,90*,GSTO1 ABPP inh=31
Cc1ccc(OC(C)C(=O)Nc2ncc(Cl)cc2Cl)c([N+](=O)[O-])n1 (stereo not drawn),nt,nt,-1,nt,nt,nt,nt,
COc1cc2c(ccc3cc(OC)c(OC)c(O)c32)cc1O,9,1,-2,5,55*,2,45*,
CCOC(=O)NC(=O)/C(C#N)=N\Nc1cccc(Cl)c1,-1,3,4,2,-2,-1,nt,
Fc1ccc(NC(=S)Nc2cccc3cnccc23)cc1,2,0,-14,6,15,1,nt,
O=C(NN1C(=O)c2ccccc2NC1c1ccc([N+](=O)[O-])o1)c1ccc(Br)cc1 (stereo not drawn),4,2,-9,-2,39*,7,8,
CC(=O)Nc1ccc(C(=O)N(C)C(C(=O)Nc2ccc(C)cc2)c2ccccn2)cc1 (stereo not drawn),5,0,4,1,6,0,nt,
Cc1ccc(C)c(S(=O)(=O)/N=C2\C=C(NS(=O)(=O)c3ccccc3)C(=O)c3ccccc32)c1,-20,-13,-2,4,82*,5,48*,
COc1cc(S(=O)(=O)N(Cc2cccnc2)Cc2ccco2)ccc1-n1cnnn1,0,2,-3,4,40*,1,4,
Cc1cc(O)c(-c2cc(O)c(C)cc2O)cc1O,-1,0,-1,1,82*,1,8,
CN(CC(=O)Nc1ccccc1Cl)C(=O)COC(=O)c1ccc([N+](=O)[O-])s1,nt,nt,13,nt,nt,nt,nt,
O=C(c1cccs1)[C@@H]1[C@@H]2C(=O)N(Cc3ccc4c(c3)OCO4)C(=O)[C@@H]2C2c3ccccc3C=CN21 (stereo partly drawn),-8,-1,1,-6,38*,0,8,
CC(=O)N(c1ccccc1)c1nc(/C=C/C(=O)Nc2c(C)cc(C)cc2C)cs1,-1,1,0,11,3,2,nt,
O=C(CSc1nnc2ccc(-c3ccccn3)nn12)Nc1ccccc1F,0,1,-1,2,-11,1,nt,
COC(=O)CN1C(=O)C2(C(C#N)=C(N)Oc3c2c(C)nn3-c2ccccc2)c2ccccc21 (stereo not drawn),-2,-4,-3,4,42*,4,15,
O=[N+]([O-])c1ccc(O)c(C=Nc2cccc3ccccc23)c1,3,-1,-11,7,52*,-4,16,
CCOc1cccc(C2/C(=C(/O)c3ccc4c(c3)CC(C)O4)C(=O)C(=O)N2CCCn2ccnc2)c1 (stereo not drawn),-2,1,3,-2,4,-2,nt,
CC1=NN(C(N)=S)C(=O)C1N=Nc1c(C)cc(C)cc1C (stereo not drawn),4,3,-4,2,-36,-5,nt,
CC(=O)Oc1cccc2c1C(=O)c1c(OC(C)=O)cc(C(=O)O)cc1C2=O,1,1,11,3,56*,9,33,
CCN(CC)C(=O)c1cc([N+](=O)[O-])cc2c1-c1ccc([N+](=O)[O-])cc1C2=C(C#N)C#N,-2,-2,-3,8,38*,5,25,
CCOC(=O)N1CCN(C(=O)CCCn2c(=O)[nH]c3ccccc3c2=O)CC1,6,2,0,3,-3,1,nt,
O=C(NNc1cc(Br)c(O)c(Br)c1)c1ccccc1,7,-1,-1,5,65*,3,27,
SMILES,LYPLA2 inh,LYPLA1 inh,PAD4 FP inh,Fam108B inh,GSTO1 counter,PME-1 primary,GSTO1 confirm,others
Cc1cc(NN)nc(NS(=O)(=O)c2ccc(Cl)cc2)n1,-19,-6,1,-4,7,0,nt,
COC(=O)Cc1c(C)[nH]n(-c2cc(Cl)cc(Cl)c2)c1=O,0,-2,-17,6,47*,-1,-12,
O=C1C(=Cc2ccco2)C(=O)c2ccccc21,8,0,-2,7,38*,3,27,
CC12CCC(=O)N1C(C(=O)N1CCN(c3ccc([N+](=O)[O-])cc3)CC1)CS2 (stereo not drawn),nt,nt,-2,nt,nt,nt,nt,
CC(=O)Nc1ccc(NC(=O)CC2Nc3cccc4cccc(c34)NC2=O)cc1 (stereo not drawn),15,6,-2,3,28,7,nt,
COc1ccc(NC(=S)NC(=O)c2ccc(Br)o2)cc1,-2,-7,-5,-2,45*,-5,35,
Cc1ccc2c(c1)N(C(=O)CSc1nncn1C)C(C)(C)c1ssc(=S)c1-2,-1,4,13,6,-4,7,nt,
Cc1nn(-c2ccc(Cl)cc2)c2[nH]c(CCl)cc(=O)c12,-5,-2,-1,-6,97*,-6,98*,GSTO1 ABPP inh=72
O=C(Nc1cccc(F)c1)/C(=C/c1ccco1)NC(=O)c1ccco1,2,-2,-3,1,7,-1,nt,
Cc1ccc[n+](CC(=O)Nc2ccc([N+](=O)[O-])cc2)c1,1,0,4,5,91*,0,95*,
CCOC(=O)CNC(=S)N(CCCN1CCN(C)CC1)Cc1cccs1,3,1,7,7,-1,0,nt,
Cc1ccc(-n2c(C)c(C)c3c(N)ncnc32)cc1,2,-2,1,4,-1,-6,nt,
CCN(C(=O)CO/N=C/c1ccc(OC)cc1OC)c1c(N)n(Cc2ccccc2)c(=O)[nH]c1=O,12,0,3,nt,nt,1,nt,
O=S(=O)(c1ccc(Cl)cc1)N1CCC2(CC1)CO2,-6,1,-4,0,96*,0,106*,GSTO1 ABPP inh=64
CCc1ccc(CNc2ccc3c(c2)ncn3CC)cc1,11,4,3,0,4,2,nt,
O=C1COc2ccc(C(=O)NCc3ccc4c(c3)OCO4)cc2N1,-1,0,0,1,43*,4,32,
